Measured values taken from PubChem BioAssay (NCATS).
Records with an inconclusive call do not appear. Where a call stands in place of a potency, no number is given. Activity calls are given as the source filed them. Calls follow the shape of the dose curve; as a rule, active = well fitted curve in the direction sought with a large enough effect; inconclusive = small, poorly fitted or top-dose-only effect, or another doubt; inactive = no such curve, though single readings can be large; an effect the other way counts as inactive or inconclusive.

Key:
[1] = S16 Schwann cell viability assay (CellTiter-Glo assay) (AID 624031);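 also: cellular ATP luminescence as a viability measure; nearly all actives have a fitted effect of over 70% in size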
Summary of the method: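 CellTiter-Glo ATP luminescence counter-screen in untransfected S16 rat Schwann cells, 24h compound exposure at 37 degree Celsius after overnight seeding (500-750 cells/well); response scaled between cell-free wells and DMSO (0% activity), curves classed by r2 and magnitude.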

7G8 = assay: qHTS profiling for inhibitors of Plasmodium falciparum proliferation (AID 504749); also: nearly all actives have a fitted effect of over 60% in size; also: potency is read from the fitted curve at half-maximal effect; conditions: P. falciparum in erythrocytes, SYBR Green DNA, 72 h; series mostly up to 12.8 µM
Summary of the method: (§1)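 Fluorescence of SYBR Green-bound parasite DNA, read at 485/535 nm, served as the growth measure. Infected erythrocytes were cultured with compound 72 h; artemisinin (0.29 uM) and DMSO wells defined the normalization range.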

ATS189 = assay: as above; conditions: P. falciparum in erythrocytes, SYBR Green DNA, 72 h; series mostly up to 12.8 µM
Summary of the method: as §1

CP185 = assay: as above; conditions: P. falciparum in erythrocytes, SYBR Green DNA, 72 h; series mostly up to 12.8 µM
Summary of the method: as §1

CP191 = assay: as above; conditions: P. falciparum in erythrocytes, SYBR Green DNA, 72 h; series mostly up to 12.8 µM
Summary of the method: as §1

CP201 = assay: as above; conditions: P. falciparum in erythrocytes, SYBR Green DNA, 72 h; series mostly up to 12.8 µM
Summary of the method: as §1

CP247 = assay: as above; conditions: P. falciparum in erythrocytes, SYBR Green DNA, 72 h; series mostly up to 12.8 µM
Summary of the method: as §1

CP256 = assay: as above; conditions: P. falciparum in erythrocytes, SYBR Green DNA, 72 h; series mostly up to 12.8 µM
Summary of the method: as §1

CP325 = assay: as above; conditions: P. falciparum in erythrocytes, SYBR Green DNA, 72 h; series mostly up to 12.8 µM
Summary of the method: as §1

CP329 = assay: as above; conditions: P. falciparum in erythrocytes, SYBR Green DNA, 72 h; series mostly up to 12.8 µM
Summary of the method: as §1

CP335 = assay: as above; conditions: P. falciparum in erythrocytes, SYBR Green DNA, 72 h; series mostly up to 12.8 µM
Summary of the method: as §1

DFO2036 = assay: as above; conditions: P. falciparum in erythrocytes, SYBR Green DNA, 72 h; series mostly up to 12.8 µM
Summary of the method: as §1

Dd2 = assay: as above; conditions: P. falciparum in erythrocytes, SYBR Green DNA, 72 h; series mostly up to 12.8 µM
Summary of the method: as §1

ECU = assay: as above; conditions: P. falciparum in erythrocytes, SYBR Green DNA, 72 h; series mostly up to 12.8 µM
Summary of the method: as §1

HB3 = assay: as above; conditions: P. falciparum in erythrocytes, SYBR Green DNA, 72 h; series mostly up to 12.8 µM
Summary of the method: as §1

N140 = assay: as above; conditions: P. falciparum in erythrocytes, SYBR Green DNA, 72 h; series mostly up to 12.8 µM
Summary of the method: as §1

PC15 = assay: as above; conditions: P. falciparum in erythrocytes, SYBR Green DNA, 72 h; series mostly up to 12.8 µM
Summary of the method: as §1

SC27B = assay: as above; conditions: P. falciparum in erythrocytes, SYBR Green DNA, 72 h; series mostly up to 12.8 µM
Summary of the method: as §1

TAB113 = assay: as above; conditions: P. falciparum in erythrocytes, SYBR Green DNA, 72 h; series mostly up to 12.8 µM
Summary of the method: as §1

TAB165 = assay: as above; conditions: P. falciparum in erythrocytes, SYBR Green DNA, 72 h; series mostly up to 12.8 µM
Summary of the method: as §1

SMILES	Potency [1]	Potency (7G8)	Potency (ATS189)	Potency (CP185)	Potency (CP191)	Potency (CP201)	Potency (CP247)	Potency (CP256)	Potency (CP325)	Potency (CP329)	Potency (CP335)	Potency (DFO2036)	Potency (Dd2)	Potency (ECU)	Potency (HB3)	Potency (N140)	Potency (PC15)	Potency (SC27B)	Potency (TAB113)	Potency (TAB165)
CC(C)(C)NC[C@H](O)c1cc(O)cc(O)c1	inactive	inactive	inactive	inactive	inactive	inactive	inactive	inactive	inactive	inactive	inactive	inactive	inactive	inactive	inactive	inactive	inactive	inactive	inactive	inactive
C[C@@H]1c2cccc(O)c2C(O)=C2C(=O)[C@@]3(O)C(O)=C(C(N)=O)C(=O)[C@@H](N(C)C)[C@@H]3[C@@H](O)[C@@H]21	inactive	3980 nM (active)			inactive	inactive	inactive			inactive	4260 nM (active)		3980 nM (active)			inactive	inactive			
C[C@@H](CCc1ccccc1)NC[C@H](O)c1ccc(O)c(C(N)=O)c1	inactive	11200 nM (active)	inactive	inactive	inactive	inactive	inactive	inactive	inactive	inactive	inactive		inactive			inactive	inactive	inactive	inactive	inactive
NC(=O)c1cc[n+](CC2=C(C(=O)O)N3C(=O)[C@@H](NC(=O)[C@H](c4ccccc4)S(=O)(=O)[O-])[C@@H]3SC2)cc1	inactive	178 nM (active)	1580 nM (active)		1410 nM (active)		3550 nM (active)	3550 nM (active)	4550 nM (active)		1610 nM (active)	1780 nM (active)	1260 nM (active)	2000 nM (active)	891 nM (active)	1410 nM (active)	1000 nM (active)	2510 nM (active)	1780 nM (active)	1000 nM (active)
C[C@@H]1COc2c(N3CCN(C)CC3)c(F)cc3c(=O)c(C(=O)O)cn1c23	inactive	inactive	inactive	inactive	inactive	inactive	inactive	inactive	inactive	inactive	inactive	inactive	inactive	inactive	inactive	inactive	inactive	inactive	inactive	inactive
O=C(c1ccccc1)c1ccc2n1CC[C@H]2C(=O)O	inactive	inactive	inactive	inactive	inactive	inactive	inactive	inactive	inactive	inactive	inactive	inactive	inactive	inactive	inactive	inactive	inactive	inactive	inactive	inactive
CO/N=C(\C(=O)N[C@@H]1C(=O)N2C(C(=O)O)=C(COC(C)=O)CS[C@@H]12)c1csc(N)n1	inactive	inactive	inactive	inactive	inactive	inactive	inactive	inactive	inactive	inactive	inactive	inactive	inactive	inactive	inactive	inactive	inactive	inactive	inactive	inactive
CO[C@]1(NC(=O)CSCC#N)C(=O)N2C(C(=O)O)=C(CSc3nnnn3C)CS[C@H]21	inactive	inactive	inactive	inactive	inactive	inactive	inactive	inactive	inactive	inactive	inactive	inactive	inactive	inactive	inactive	inactive	inactive	inactive	inactive	inactive
CCCN[C@@H](C)C(=O)Nc1ccccc1C	inactive	inactive	inactive	inactive	inactive	inactive	inactive	inactive	inactive	inactive	inactive	inactive	inactive	inactive	inactive	inactive	inactive	inactive	inactive	inactive
CCn1cc(C(=O)O)c(=O)c2cc(F)c(N3CCN[C@@H](C)C3)c(F)c21	inactive	inactive	inactive	inactive	inactive	inactive	inactive	inactive		inactive		inactive	inactive	inactive	inactive	inactive	inactive	inactive		inactive
CC(C)NC[C@H](O)c1cc(O)cc(O)c1	inactive	inactive	inactive	inactive	inactive	inactive	inactive	inactive	inactive	inactive	inactive	inactive	inactive	inactive	inactive	inactive	inactive	inactive	inactive	inactive
CCCN[C@@H](C)C(=O)Nc1c(C)csc1C(=O)OC	inactive	inactive	inactive	inactive	inactive	inactive	inactive	inactive	inactive	inactive	inactive	inactive	inactive	inactive	inactive	inactive	inactive	inactive	inactive	inactive
NC(N)=NC[C@@H]1COC2(CCCCC2)O1	inactive	inactive	inactive	inactive	inactive	inactive	inactive	inactive	inactive	inactive	inactive	inactive	inactive	inactive	inactive	inactive	inactive	inactive	inactive	inactive
